A selection: hits, their analogues and other compounds. The true share with any hit is near 11%.
Tau fluor counter = counter-screen for tau fibril formation inhibitors | tau K18 P301L Alexa594 fluorescence, heparin fibrillization | Potency, µM (highest dose often 57.7 µM), for the others: at the highest dose activity change, negative = decrease | 280,000 compounds, 0.93% hits | AID 1463; also: potency is read from the fitted curve at half-maximal effect; nearly all actives have a fitted effect of over 55% in size
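Human tau K18 P301L (15 uM unlabeled, 0.24 uM Alexa 594-labeled) in 100 mM sodium acetate pH 7 with 20 uM heparin, 6 hr at 37 C. ThT 30 uM added, 1 hr ambient; Alexa 594 FP and total fluorescence read at 555/632 nm.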
Sfp inh = inhibitors of Bacillus subtilis Sfp phosphopantetheinyl transferase; Q9F4F7; Biochemical Sfp PPTase activity, qHTS; Potency, µM, for the others: largest response in the series, negative = inhibition, hits mostly inhibitors; 310,000 compounds, 3.5% hits; AID 1490;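 also: the enzyme is Sfp with the accession as filed and its product quenches rhodamine fluorescence; potency is read from the fitted curve at half-maximal effect; 0% = enzyme reaction without inhibitor and -100% = no enzyme wells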
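With Hepes-Na pH 7.6 buffer containing 10 mM MgCl2, Sfp (15 nM) modified BHQ-2-YbbR (12.5 uM) using rhodamine-CoA (5 uM). Two reads 30 minutes apart at 525/598 nm yielded each well's rate.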
G9a block = blocks human histone lysine methyltransferase G9a. Q96KQ7. G9a H3K9 monomethylation, AlphaScreen, 2 h. Potency, µM (doses to about 102 µM), without a hit: at the top dose activity, negative = inhibition, most hits filed as inhibitors. 350,000 compounds, 8.8% hits. AID 504332; also: potency is read from the fitted curve at half-maximal effect; nearly all actives have a fitted effect of over 75% in size
Target sequence (Q96KQ7 913-1193 limits assumed): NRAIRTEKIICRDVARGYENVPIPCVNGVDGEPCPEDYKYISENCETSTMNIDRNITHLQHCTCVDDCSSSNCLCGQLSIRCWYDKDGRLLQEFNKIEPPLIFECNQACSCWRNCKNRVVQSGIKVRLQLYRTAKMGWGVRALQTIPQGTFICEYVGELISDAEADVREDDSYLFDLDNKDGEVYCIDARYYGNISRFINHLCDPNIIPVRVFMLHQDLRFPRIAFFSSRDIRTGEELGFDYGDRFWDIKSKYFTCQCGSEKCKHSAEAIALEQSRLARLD
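Readings reflect AlphaScreen signal from monomethyl-H3K9 antibody detection. HMT at 20 nM; substrate b-H3K9 500 nM; cofactor SAM 20 uM; 2 h RT reaction; compounds tested as titrations in qHTS with 15 min preincubation.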
Coupling enz = coupling enzyme interference in Giardia aldolase counter-screen. 290,000 compounds, 0.67% hits. activity change, negative = inhibition, % at 58.2 µM, hits read low. AID 2472. coupling enzyme system counterscreen, AmpLite Red fluorescence; in the data active = activity change below about -30%
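Final compound at 57.5 uM, incubated 10 min at RT with coupling enzyme reagent (glyceraldehyde-3-phosphate), then 20 min with substrate and AmpLite Red detection. Fluorescence read at 525/598 nm; tests interference with the coupling assay, not aldolase inhibition.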
Tau FP inhib = tau fibrillization inhibition (FP); K18 P301L tau heparin fibrillization, Alexa594 FP, 6 h; Potency, µM (top dose mostly 57.7 µM), for the others: at the top dose activity, negative = inhibition, actives largely listed as inhibitors; 280,000 compounds, 0.39% hits; also: potency is read from the fitted curve at half-maximal effect; nearly all actives have a fitted effect of over 55% in size
Target sequence (P10636 561-689 P618L limits assumed): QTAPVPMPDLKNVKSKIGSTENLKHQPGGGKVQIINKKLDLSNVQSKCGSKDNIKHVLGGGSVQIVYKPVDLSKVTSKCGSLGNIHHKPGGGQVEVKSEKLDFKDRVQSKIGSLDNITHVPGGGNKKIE
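Recombinant K18 P301L […], labeled with Alexa 594 at 0.24 uM over 15 uM unlabeled; heparin inducer 20 uM final; 37 C, 6 hr; FP endpoint.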
Tau fibril ThT = tau fibrillization inhibition (ThT binding); recombinant tau K18 P301L (four-repeat tau fragment), heparin-induced fibrillization, ThT fluorescence; Potency, µM (titrated, usually from 57.4 µM), for inactives: top-dose activity, negative = inhibition, hits mostly inhibitors; P10636; 270,000 compounds, 2.1% hits; also: potency is read from the fitted curve at half-maximal effect; nearly all actives have a fitted effect of over 55% in size
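Recombinant human tau K18 fragment […] carrying P301L, 15 uM unlabeled plus 0.24 uM Alexa 594-labeled, was fibrillized with 20 uM heparin in 100 mM sodium acetate pH 7 for 6 hr at 37 C; 30 uM ThT fluorescence read after 1 hr.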
An asterisk follows results filed as active; ? = inconclusive; · = no result shown; ! = not active in a repeat; [ ] = dose if it differs, or a comment. Unless noted, calls follow the shape of the dose curve; as a rule, active = well fitted curve in the direction sought with a large enough effect; inconclusive = small, poorly fitted or top-dose-only effect, or another doubt; inactive = no such curve, though single readings can be large; an effect the other way counts as inactive or inconclusive. Unless noted, % is scaled to controls: 0 for no effect and ±100 for the full control effect.

SMILES | Tau fluor counter | Sfp inh | G9a block | Coupling enz | Tau FP inhib | Tau fibril ThT
C=CCOc1ccccc1CNc1ccc2c(c1)OCCO2 | ? | -20% | 8.9µM* | -37* | 0% | 18µM*
CC(=O)N1CCC2(CC1)CCN(c1ncccn1)CC2 | · | 26% | -7%[12.7 µM] | -1 | · | ·
CCCSc1nnc(-c2cnn(-c3ccccc3)c2-n2cccc2)n1C | -6% | -27% | 13µM* | 3 | -7% | -16%
O=C(O)/C=C1\NC(=O)c2ccccc21 | -11% | 2% | 1% | 7 | 5% | -17%
COc1ccc(C(C)(C)C)cc1NC(=O)COC(=O)c1ccc([N+](=O)[O-])o1 | -24% | -23% | 40µM* | -7 | 7% | -5%
Cc1nc2cc(N)ccc2n1C1CCCCC1 | -22% | -19% | 14µM* | -6 | -8% | ?
CC/C(=N\Nc1ccnc2cc(Cl)ccc12)c1ccc(O)cc1 | · | 4% | 28µM* | 0 | · | ·
CC1=Nn2c(nnc2-c2ccco2)SC1 | 10% | 56µM* | 8%[0.501 µM] | -2 | 0% | 19%
CN(C)S(=O)(=O)c1cccc(NC(=S)N/N=C/C(c2ccccc2)c2ccccc2)c1 | -25% | ? | 25µM* | -2 | -4% | -7%
C#CCSc1nnc(-c2ccc(OC)cc2)o1 | -9% | -3% | 45µM* | 2 | -8% | -10%
CN(C)c1ccc(C(CNS(=O)(=O)c2ccc([N+](=O)[O-])cc2)N2CCCC2)cc1 (centres undefined) | · | · | 45µM* | · | · | ·
COc1ccc2nc(N3CCC(O)CC3)c(C#N)cc2c1 | -1% | -17% | -5% | -34* | -2% | -3%
Cc1cc(CN(C)C(=O)CC2C(=O)NCCN2Cc2ccc(-c3ccccc3)cc2)on1 (centres undefined) | · | -1% | 40µM* | -10 | · | ·
CCOc1cc(C(=O)NCc2ccc(-c3nc4ccccc4o3)cc2)cc(OCC)c1OCC | -26% | 1% | 28µM* | 0 | -3% | ?
O=C(c1ccccc1)c1ccc2nc(-c3ccco3)c(-c3ccco3)nc2c1 | ? | 7.1µM* | 3.2µM* | -24 | ? | 14µM*
Cn1cccc1-c1nc2ccc(NC(=O)c3ccco3)cc2[nH]1 | ? | 10% | ? | 1 | 13% | ?
Cc1cc2cc(C=C(C#N)C#N)c(Cl)nc2cc1C | -13% | ? | -12%[59 µM] | -1 | ? | 3.2µM*
CC(C)(C)NC(=S)Nc1ccc(Br)cc1 | -1% | -10% | · | 7 | 6% | 3%
CC(=O)Nc1ccc(C2=NNC(=Nc3cccc(S(=O)(=O)N(C)C)c3)SC2)cc1 | 14µM*[quencher] | 13µM* | 25µM* | -3 | ? | 7.9µM*
CCOc1ccc(N2CC(NC(=O)c3ccc(Cl)cc3)CC2=O)cc1 (centres undefined) | -9% | · | -6%[59 µM] | · | -7% | -8%
O=C(O)c1cccc(S(=O)(=O)N(Cc2ccccc2)c2cccc(C(F)(F)F)c2)c1 | · | 20% | 13% | 21 | · | ·
CCS(=O)(=O)N1CCN(C(=O)c2cccc3ccccc23)CC1 | · | 7% | 7%[0.501 µM] | -1 | · | ·
COc1ccccc1NS(=O)(=O)c1ccc(N/N=C/c2ccccc2OCC(=O)O)c([N+](=O)[O-])c1 | ? | -14% | 20µM* | 7 | 1% | 10µM*
Cc1cccc(C)c1OCC(=O)NNC(=S)NC(=O)C1CC1 | · | 25% | 20µM* | · | · | ·
c1ccc(-c2ccccn2)nc1 | -4% | -10% | 14µM*! | 1 | -5% | -7%
SMILES | Tau fluor counter | Sfp inh | G9a block | Coupling enz | Tau FP inhib | Tau fibril ThT
CC1=C/C(=N\N=C2\NC(=O)C(CC(=O)Nc3ccccc3)S2)CC(C)(C)C1 (centres undefined) | -28% | 7% | -33% | 0 | -4% | ?
O=C(NCCCc1nc2ccccc2n1Cc1ccc(Cl)cc1)C1CCCCC1 | -4% | · | 8%[59 µM] | · | 4% | -12%
FC(F)(Cl)c1nnc2ccc(Sc3ccccn3)nn12 | 2% | -9% | 25µM* | 3 | -1% | -4%
CC(=O)N1CCCc2ccc(NS(=O)(=O)c3ccccc3)cc21 | · | · | -42% | · | · | ·
Cc1cc(-c2ccc(S(=O)(=O)N3CCN(c4ccc(Cl)cc4)CC3)s2)on1 | -19% | · | 2%[59 µM] | · | -5% | 5%
CC1(C)CC(=O)C=C(NC2=CC3OC(c4ccccc4)OCC3OC2=O)C1 (centres undefined) | -7% | 28µM* | ? | 1 | ? | 18µM*
CCOC(=O)c1c(-c2ccsc2)csc1N | -25% | 56µM* | 48%[59 µM] | -34* | 6% | ?
Cc1ccc(N2C(=O)CC(Sc3ccccc3C(=O)O)C2=O)c([N+](=O)[O-])c1 (centres undefined) | -23% | 7.1µM* | 0.35µM* | 5 | -2% | ?
CC(=O)N(C1CC(C)C(C#N)(C#N)C1(C#N)C#N)N(C)C (centres undefined) | 19% | 10µM* | 13µM* | -2 | -1% | -13%
O=C(CSc1nc2c(c(=O)n1-c1ccc(Cl)cc1)SCC2)Nc1ccc2c(c1)OCCO2 | -17% | 13% | 45µM* | -2 | -12% | -20%
O=C(CSc1ccc([N+](=O)[O-])cn1)Nc1ccc2c(c1)OCCO2 | -17% | -6% | ? | -5 | -3% | ?
Cc1cccc(C2NC(=O)c3c(sc4c3CCN(C)C4)N2)c1O (centres undefined) | -22% | · | ? | · | -13% | 16µM*
CC1CCC(C(C)C)C(P(=O)(c2ccccc2)c2ccccc2)C1 (centres undefined) | · | 3% | · | 0 | · | ·
O=C(OCc1cc(Cl)ccc1OC(F)F)c1ccc([N+](=O)[O-])o1 | · | 4% | 28µM* | -12 | · | ·
O=C(CC(=O)c1ccccc1)c1ccccc1 | -27% | -30% | -4%[2.33 µM] | 0 | ? | -12%
CCC(C)NCCOCCOc1ccc(C)cc1Br (centres undefined) | -3% | -19% | ? | 0 | 13% | -11%
COc1ccc(/C=N/NC(=O)c2ccccc2F)cc1CN1CCN(c2ccc(F)cc2)CC1 | -4% | 3% | -51%[59 µM] | 6 | 1% | 5%
O=C(c1cc2c(=O)oc3ccccc3c2s1)N1CCN(c2cccc(Cl)c2)CC1 | 1% | · | 5%[59 µM] | · | 6% | -2%
Nc1nc2c(nc(Sc3ccc(Cl)cc3)n2C2OC(CO)C(O)C2O)c(=O)[nH]1 (centres undefined) | -7% | -16% | · | 6 | -19% | ?
COc1ccc2c(c1)NC(C)(C)C=C2C | ? | ? | 40µM* | -33* | -13% | ?
CCn1c(=S)[nH]c2scc(-c3cccs3)c2c1=O | 0% | -5% | 35µM* | 3 | 11% | -4%

Screening results from PubChem BioAssay.
